For assay [1], the target named is Aldehyde dehydrogenase, mitochondrial (Homo sapiens) (UniProt P05091). Briefly: qHTS for Inhibitors of the Aldehyde Dehydrogenase Family (ALDH2) Primary screen (AID 2061308; note: nearly all actives have a fitted effect of over 55% in size). (In qHTS, concentration-response curves come from the screen itself.)
In assay [2] the target is Retinaldehyde dehydrogenase 3 (Homo sapiens) (UniProt P47895). Briefly: qHTS for Inhibitors of the Aldehyde Dehydrogenase Family (ALDH1A3) Primary screen (AID 2061315).

Results filed as inconclusive are left out. Where a call stands in place of a potency, no number is given. Activity calls are given as the source filed them. Calls come from the whole dose curve; as a rule, active = well fitted curve in the direction sought with a large enough effect; inconclusive = small, poorly fitted or top-dose-only effect, or another doubt; inactive = no such curve, though single readings can be large; an effect the other way counts as inactive or inconclusive.

Turning to `CC(C)c1ccccc1-c1ncc(F)c(NCc2ccc(-n3ccnn3)cc2)n1`, the Potency result in assay [1] and in assay [2] was “inactive” in each case.

In the case of `Cc1cc(NC(=S)N2CCN(c3cccc(C(F)(F)F)c3)CC2)nc2ccccc12`, the Potency result in assay [1] and in assay [2] was “inactive” in each case.

On to `Fc1cnc(-c2ccccc2C(F)F)nc1NCC1CCN(c2cnccn2)C1` (stereo not drawn), for which the Potency entry in assay [1] and in assay [2] was “inactive” in each case.

With `O=S(=O)(Nc1ccccc1F)c1ccc(O)c2ncccc12`, the Potency result in assay [1] and in assay [2] was “inactive” throughout.

As for `O=C(NC1CCCc2c1cnn2-c1ccc(F)cc1F)c1cccs1` (stereo not drawn), the Potency result in assay [1] and in assay [2] was “inactive” in each case.

In the case of `COc1ccc(CC(=O)Nc2ccc(S(=O)(=O)Nc3cc(C)on3)cc2)cc1C`, the Potency result in assay [1] and in assay [2] was “inactive” throughout.

Turning to `CCCn1c(-c2ccc(F)cc2)nc2c(NC(C)CN(C)C)nc(C)nc21` (stereo not drawn), the Potency result in assay [1] and in assay [2] was “inactive” throughout.

In the case of `Cc1ccccc1C(=O)N1CCc2cc(-c3ccnc(NC(=O)Cc4ccccc4)n3)ccc21`, the Potency entry in assay [1] and in assay [2] was “inactive” throughout.

`Cc1cccc(-n2cnc3cc(C(=O)N4CCC(N5CCOCC5)CC4)ccc32)c1`: the Potency result in assay [1] and in assay [2] was “inactive” in each case.

Take `O=C(NCc1ccccc1)Nc1nnc(-c2ccncc2)s1`: the Potency result in assay [1] and in assay [2] was “inactive” each time.

With `C=C1C(=O)OC2CC3(C)C(O)C(=O)C=C(C)C3CC12` (stereo not drawn), the Potency result in assay [1] and in assay [2] was “inactive” throughout.

On to `O=C(O)c1ccc2c(c1)C(=O)N([C@H](Cc1cccc3ccccc13)C(=O)O)C2=O`, for which the Potency entry in assay [1] and in assay [2] was “inactive” in each case.

`COc1ccc(NC(=O)c2cnn3c(C)cc(C)nc23)cc1OC`: the Potency result in assay [1] and in assay [2] was “inactive” in each case.

As to `O=C(OCC#CCSc1nnc(-c2cccc3ccccc23)o1)c1ccc(Cl)c(C(F)(F)F)c1`, the Potency entry in assay [1] and in assay [2] was “inactive” throughout.

Regarding `CCCN(Cc1cccs1)c1ncnc2ccc(-c3ccc4c(c3)OCO4)cc12`, the Potency entry in assay [1] and in assay [2] was “inactive” each time.

With `OC[C@H]1O[C@@H](O[C@H]2[C@H](OCCc3ccccc3)O[C@H](CO)[C@@H](O)[C@@H]2O)[C@H](O)[C@@H](O)[C@@H]1O`, the Potency result in assay [1] and in assay [2] was “inactive” throughout.

`COc1cc(O)c(C(CC(=O)N2CCCC(COc3ccc(F)cc3)C2)c2ccc3c(c2)OCO3)c(OC)c1` (stereo not drawn): the Potency result in assay [1] and in assay [2] was “inactive” throughout.

Take `Cc1noc(-c2ccc(-c3ccc(CC(=O)O)cc3)cc2)c1NC(=O)O[C@H](C)c1ccccc1Cl`: the Potency result in assay [1] and in assay [2] was “inactive” each time.

On to `NC(=O)C1CCN(c2nc(-c3cccs3)cs2)CC1`, for which the Potency entry in assay [1] and in assay [2] was “inactive” in each case.

Regarding `COc1cccc(-c2csc(N3CCC(C(N)=O)CC3)n2)c1`, the Potency result in assay [1] and in assay [2] was “inactive” throughout.

In the case of `Cc1cc(C)nc(NC(=S)N2CCN(c3cc(Cl)cc(C(F)(F)F)c3)CC2)c1`, the Potency result in assay [1] and in assay [2] was “inactive” throughout.

Turning to `Cn1ncc(Cl)c1-c1cc(C(=O)N[C@H](CN)Cc2ccc(F)c(F)c2)oc1Cl`, the Potency result in assay [1] and in assay [2] was “inactive” each time.

On to `Cc1ccc(-c2cc(C(=O)Nc3ccc(S(=O)(=O)N(C)C)cc3)c3ccccc3n2)cc1C`, for which the Potency entry in assay [1] and in assay [2] was “inactive” each time.

As for `CCn1c2ccccc2c2cc(Nc3ccnc(NCCCN4CCOCC4)n3)ccc21`, the Potency entry in assay [1] and in assay [2] was “inactive” each time.

`CCCCNc1nc(C)nc2c1nc(-c1ccccc1)n2CCCN(C)C`: the Potency result in assay [1] and in assay [2] was “inactive” each time.

For the compound `Cc1ccc(-n2c(=O)ccc(=O)n2CC(=O)N(C)C(C)c2ccco2)cc1` (stereo not drawn), the Potency entry in assay [1] and in assay [2] was “inactive” throughout.

`Cc1ccc(OCCn2c(CCNC(=O)c3cccc(C)c3)nc3ccccc32)cc1`: the Potency entry in assay [1] and in assay [2] was “inactive” in each case.

On to `CCCn1c(C)nc2c(NCCN3CCCC3)nc(C)nc21`, for which the Potency result in assay [1] and in assay [2] was “inactive” throughout.

Regarding `Cc1ccc(-c2nc(NCC(=O)Nc3cccc(C(=O)O)c3)c3ccccc3n2)cc1`, the Potency result in assay [1] and in assay [2] was “inactive” in each case.

Consider `COC(=O)c1sc2c(c1-c1nc3ccccc3s1)CCNC2`, for which the Potency result in assay [1] and in assay [2] was “inactive” throughout.

On to `Cc1cc(NS(=O)(=O)c2ccc(NC(=O)Cc3ccc(F)c(Cl)c3)cc2)no1`, for which the Potency result in assay [1] and in assay [2] was “inactive” in each case.

On to `CC(=O)Nn1c(C)nc2sc3c(c2c1=O)CCNC3`, for which the Potency entry in assay [1] and in assay [2] was “inactive” in each case.

Regarding `Cc1ccc(-c2ccc(=O)n(CCNC(C)c3ccco3)n2)cc1` (stereo not drawn), the Potency entry in assay [1] and in assay [2] was “inactive” in each case.

As for `CCCCN(C)C(=O)Cn1nc(-c2ccccc2C)ccc1=O`, the Potency result in assay [1] and in assay [2] was “inactive” each time.

As for `COc1ccc(-c2nnc3n2N=C(c2c(OC)cccc2OC)CS3)cc1`, the Potency result in assay [1] and in assay [2] was “inactive” throughout.

`Cc1cc(NC(=O)Nc2cccc(-c3ccncc3)n2)ccc1Br`: the Potency result in assay [1] and in assay [2] was “inactive” throughout.

Turning to `CCOC(=O)C1CCN(C(=O)CNC(=O)Nc2ccccc2Cl)CC1`, the Potency entry in assay [1] and in assay [2] was “inactive” each time.

With `NC(=O)c1cccc(-c2noc(-c3ccccc3F)n2)c1`, the Potency entry in assay [1] and in assay [2] was “inactive” each time.

Take `COc1cccc(NC(=S)N2CCN(c3ccc(Cl)cc3Cl)CC2)n1`: the Potency entry in assay [1] and in assay [2] was “inactive” throughout.

For the compound `CCOC(=O)c1c(CNCc2ccccc2F)c2sc(C)cc2n1C`, the Potency entry in assay [1] and in assay [2] was “inactive” throughout.

Regarding `CC(C)c1cc(C(C)C)c(S(=O)(=O)Nc2cccc3cccnc23)c(C(C)C)c1`, the Potency entry in assay [1] and in assay [2] was “inactive” throughout.

`Cc1ccnc(NC(=S)NCCNc2cccc(C(F)(F)F)c2)c1`: the Potency entry in assay [1] and in assay [2] was “inactive” in each case.

For the compound `Cc1ccc(NS(=O)(=O)c2cccc(Cl)c2)cc1C`, the Potency entry in assay [1] and in assay [2] was “inactive” each time.

On to `Cc1ccccc1C(C(=O)NC1CCCCC1)N(C(=O)Cn1cnc2ccccc21)c1cccc(F)c1` (stereo not drawn), for which the Potency entry in assay [1] and in assay [2] was “inactive” in each case.

The record behind these values is PubChem BioAssay (NCATS).
